Test results as given in the antibiotic and cytotoxicity screens of Wong et al. (2023).
In all, about 39,000 compounds went through this assay and about 3,300 (8.5%) were called active. Shown is part of a subset that was picked to be rich in actives.

What follows are compounds tested on HepG2 (assay: cytotoxicity call (relative viability < 0.9)). Settings: 10 µM.

| Structure (SMILES) | cytotoxicity call |
| --- | --- |
| Nc1ccc(O)cc1 | active |
| COc1ccc(S(=O)(=O)N(C)C[C@H]2Oc3ccc(NC(=O)Nc4c(C)noc4C)cc3CC(=O)N([C@@H](C)CO)C[C@@H]2C)cc1 | inactive |
| COc1ccc2c(c1)c(CC(=O)OCC(=O)O)c(C)n2C(=O)c1ccc(Cl)cc1 | inactive |
| C[C@@H]1CN([C@@H](C)CO)C(=O)c2cccc(NC(=O)C3CCOCC3)c2O[C@H]1CN(C)S(=O)(=O)c1cn(C)cn1 | inactive |
| C[C@@H]1CCCCO[C@H](CN(C)Cc2ccc(C(=O)O)cc2)[C@@H](C)CN([C@@H](C)CO)C(=O)c2cc(NC(=O)Nc3cccc4ccccc34)ccc2O1 | inactive |
| Cc1ccc(C(=O)C(C)CN2CCCCC2)cc1.Cl (stereo unspecified) | inactive |
| COc1cc(N2CCC(N(C)C)CC2)ccc1Nc1ncc(Cl)c(Nc2ccccc2P(C)(C)=O)n1 | active |
| CCOC(=O)N(C)C[C@@H]1OCc2cn(nn2)CCCC(=O)N([C@H](C)CO)C[C@@H]1C | inactive |
| COc1ccc(CN(C)C[C@@H]2Oc3ccc(NS(=O)(=O)c4cn(C)cn4)cc3CC(=O)N([C@@H](C)CO)C[C@@H]2C)cc1 | inactive |
| Cc1noc(C)c1NC(=O)N(C)C[C@H]1Oc2c(NC(=O)Cn3cnnn3)cccc2C(=O)N([C@H](C)CO)C[C@@H]1C | inactive |
| COc1ccc(S(=O)(=O)Nc2ccc3c(c2)C(=O)N([C@@H](C)CO)C[C@@H](C)[C@H](CN(C)C(=O)C2CCCCC2)OCCCC[C@@H](C)O3)cc1 | inactive |
| COc1cc2nc(N3CCCN(Cc4ccccc4)CC3)nc(Nc3ccc(F)c(Cl)c3)c2cc1OC | active |
| Cc1cc(=O)oc2cc(O[C@H]3O[C@@H](CO)[C@@H](O)[C@@H](O)[C@@H]3O)ccc12 | inactive |
| C[C@H]1CN([C@@H](C)CO)C(=O)Cc2cc(NC(=O)Nc3ccc(C(F)(F)F)cc3)ccc2O[C@H]1CN(C)Cc1ccc(C(=O)Nc2ccccc2N)cc1 | active |
| O=C(N[C@@H]1C=C[C@@H](CC(=O)N2CCOCC2)O[C@@H]1CO)c1ccccn1 | inactive |
| C[C@H](O)C#Cc1ccc2c(c1)O[C@H](CN(C)C)[C@@H](C)CN([C@@H](C)CO)S2(=O)=O | inactive |
